40 molecules from PubChem BioAssay (Tox21) can be followed below.

Inconclusive results are not listed. Entries that show only a call come without a potency. Calls of active or inactive are those of the source. Calls follow the shape of the dose curve; as a rule, active = well fitted cell-killing curve with a large enough effect in the repeat runs; inconclusive = weak or mixed curves, or effect the other way; inactive = flat fitted curve, though single readings scatter.

A short description of the assay: qHTS assay to identify small molecule that activate the aryl hydrocarbon receptor (AhR) signaling pathway - cell viability counter screen (AID 743086).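 Also: HepG2 liver cells carrying the AhR DRE luciferase reporter; nearly all actives have a fitted effect of over 45% in size.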 Conditions: HepG2-AhR-luc viability, CellTiter-Fluor, 24 h; series mostly up to 70.3 µM. An excerpt:
U.S. Tox21 Program National Center for Advancing Translational Sciences [NCATS] NIH Chemical Genomics Center [NCGC] U.S. Environmental Protection Agency [EPA] National Institutes of Environmental Health Sciences [NIEHS] National Toxicology Program [NTP] U.S. Food and Drug Administration [FDA] Tox21 Assay overview: The Aryl hydrocarbon Receptor (AhR), a member of the family of basic helix-loop-helix transcription factors, is crucial to adaptive responses to environmental changes. AhR mediates cellular responses to environmental pollutants such as aromatic hydrocarbons through induction of phase I and II enzymes but also interacts with other nuclear receptor signaling pathways A cell based HepG2-AhR-luc assay (HG2L7.5c1 cell line, developed by Dr. Michael S. Denison, University of California at Davis) was used to assess the activation of AhR. HepG2 (human hepatocellular carcinoma) cells were stably transfected with an Ah receptor-responsive firefly luciferase reporter gene plasmid containing 20 dioxin responsive elements and luciferase reporter gene. Increased luciferase activity can be used to identify the compounds that induce AhR activation. The cytotoxicity of the compounds screened against the HepG2-AhR-luc cell line was tested in parallel by measuring the cell viability using CellTiter-Fluor assay in the same wells.
Tox21 Assay Protocol Summary: 4000 cells in 5 uL/well were dispensed into white wall/solid bottom 1536-well plates using a Multidrop Combi (Thermo Fisher Scientific Inc., Waltham, MA) dispenser. After the assay plates were incubated at 37C for 5 h, 23 nL of compound or DMSO vehicle was transferred to the assay plates by a pintool station (Kalypsys, San Diego, CA). The plates were incubated at 37C for 24 hr. For cell viability measurement, 1 ul/well of CellTiter-Fluor reagent (Promega, Madison, WI) was added into the assay plates using a Flying Reagent Dispenser (FRD) (Aurora Discovery, CA),and then the assay plates were incubated at 37C for 30 min. The fluorescence intensity in the plates was measured using a ViewLux plate reader (PerkinElmer, Shelton, CT), followed by the addition of 4 uL of ONE-Glo Luciferase Assay reagent (Promega) using an FRD (Aurora Discovery). After the assay plates were incubated at room temperature for 30 min, luminescence intensity was measured using a ViewLux plate reader (Perkin Elmer).
Consider `OC/C=C/c1ccccc1`, for which the Potency entry was “inactive”.

Consider `CCN(CC)C(=O)c1ccc(O)c(OC)c1`, for which the Potency result was “inactive”.

For the molecule `CC(C)CCOC(=O)CC(C)C`, the Potency result was “inactive”.

On to `C#CC(O)CCCCC` (stereo not given), for which the Potency result is “inactive”.

Take `CCCCCCCCCCC1CO1` (stereo not given): the Potency result was “inactive”.

On to `CCCCCCC(CCCCCCCCCCC(=O)OCC(COC(C)=O)OC(C)=O)OC(C)=O` (stereo not given), for which the Potency entry was “inactive”.

Consider `O=[N+]([O-])c1ccc(Oc2ccc([N+](=O)[O-])cc2)cc1`, for which the Potency entry was “inactive”.

In the case of `C1CCCCCCCCCCC1`, the Potency entry is “inactive”.

Turning to `Nc1nc(F)nc2c1ncn2[C@@H]1O[C@H](CO)[C@@H](O)[C@@H]1O`, the Potency entry was “inactive”.

On to `OC1OC[C@@H](O)[C@H](O)[C@H]1O` (stereo not given in full), for which the Potency entry is “inactive”.

Turning to `CC(=O)N[C@@H](CCC(N)=O)C(=O)O`, the Potency result was “inactive”.

Consider `CC(=O)OC(C)(C)C`, for which the Potency result was “inactive”.

In the case of `O=S(=O)(O)c1ccccc1O`, the Potency result was “inactive”.

As to `OCc1ccccn1`, the Potency entry is “inactive”.

As to `CC(C)CCCC(C)CCCC(C)CCCCC(C)CCCC(C)CCCC(C)C` (stereo not given), the Potency entry was “inactive”.

As for `COC(C(=O)O)c1ccccc1` (stereo not given), the Potency result was “inactive”.

Consider `O=C(O)Cc1cc(I)c(Oc2cc(I)c(O)c(I)c2)c(I)c1`, for which the Potency entry was “inactive”.

In the case of `CC(=O)NC(Cc1ccccc1)C(=O)O` (stereo not given), the Potency result was “inactive”.

Regarding `Cc1cc(C)cc(OCC2CNC(=O)O2)c1` (stereo not given), the Potency entry is “inactive”.

Take `CO[Si](OC)(OC)OC`: the Potency entry is “inactive”.

With `CC(C)(O)C(=O)c1ccc(OCCO)cc1`, the Potency result is “inactive”.

With `OCCCCCCO`, the Potency result is “inactive”.

In the case of `CCC(=O)c1cccc(Cl)c1`, the Potency result is “inactive”.

With `CC(C)(C)OC(=O)N1C[C@@H](F)C[C@H]1C(=O)O`, the Potency entry is “inactive”.

Consider `O=C(O)c1cccc(C(=O)O)n1`, for which the Potency result is “inactive”.

Take `CCN1CCCC(OC(=O)C(c2ccccc2)c2ccccc2)C1` (stereo not given): the Potency entry is “inactive”.

For the molecule `C=C(C)C(=O)NCCCN(C)C`, the Potency result was “inactive”.

Regarding `Cn1cnc2c(=O)[nH]c(N)nc21`, the Potency result was “inactive”.

For `Nc1cc(C(Cl)=C(Cl)Cl)c(S(N)(=O)=O)cc1S(N)(=O)=O`, the Potency entry was “inactive”.

On to `COC(=O)[C@H]1[C@H]2C[C@@H]3c4[nH]c5cc(OC)ccc5c4CCN3C[C@H]2C[C@@H](OC(=O)COc2ccc(OC)cc2)[C@@H]1OC`, for which the Potency result is “inactive”.

Consider `O=C1C(CCS(=O)c2ccccc2)C(=O)N(c2ccccc2)N1c1ccccc1` (stereo not given), for which the Potency entry was “inactive”.

For the molecule `O=Cc1ccccc1[N+](=O)[O-]`, the Potency entry is “inactive”.

As to `Cc1nccn1CC1CCc2c(c3ccccc3n2C)C1=O` (stereo not given), the Potency result was “inactive”.

For `CC(C)c1cccc(C(C)C)c1N`, the Potency result was “inactive”.

`CSc1ccc(C=O)cc1`: the Potency result was “inactive”.

For `O=C(O)c1ccc[n+]([O-])c1`, the Potency entry was “inactive”.

As for `CCn1cc(C(=O)O)c(=O)c2cc(F)c(N3CCN(C)CC3)cc21`, the Potency result is “inactive”.

`COc1cc(CCC(C)=O)ccc1O`: the Potency entry was “inactive”.

`C(=C(c1ccccc1)c1ccccc1)c1ccccc1`: the Potency result was “inactive”.

Consider `CCCCCCOC(=O)c1ccccc1O`, for which the Potency result is “inactive”.
